In PubChem BioAssay (NCI):
This is part of a sample that, as a whole, favours compounds with a hit. Of some 79,000 tested, about 15% had one in any assay. Unmarked numbers belong to inactive results. Calls of active or inactive are those of the source. Rule as the data show it: active = growth inhibition above about 70%; inactive = the rest.

Assay: NCI Yeast Anticancer Drug Screen. Data for the mlh1 strain (AID 171);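 also: 0% = growth of vehicle-treated control cultures of the same strain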
Settings: S. cerevisiae mlh1 strain growth inhibition, active compounds read high
Method: Growth inhibition of yeast strains with defined genetic alterations is measured as a screen for potential anti-cancer activity. Selected strains with alterations in DNA damage repair or cell cycle control were exposed to compounds and growth inhibition was measured relative to vehicle treated controls. The strain used in this assay is mlh1

## Cc1cccc(C)c1NC(=O)C(C#N)C1=C(Cl)C(=O)c2ccccc2C1=O (stereo not given)
At 1.2 µM
  growth inhibition: -4%
At 3.7 µM
  growth inhibition: 78% (active)
At 11.0 µM
  growth inhibition: 98% (active)
At 33.0 µM
  growth inhibition: 98% (active)
At 100.0 µM
  growth inhibition: 98% (active)

## c1c[nH]c(CN2CCN(Cc3ncc[nH]3)CC2)n1
At 1.2 µM
  growth inhibition: -5%
At 3.7 µM
  growth inhibition: 37%
At 11.0 µM
  growth inhibition: 97% (active)
At 33.0 µM
  growth inhibition: 98% (active)
At 100.0 µM
  growth inhibition: 99% (active)

## CC(C)OP(=O)(OC(C)C)/C(Cl)=N/Nc1ccc([N+](=O)[O-])cc1
At 1.2 µM
  growth inhibition: 13%
At 3.7 µM
  growth inhibition: 23%
At 11.0 µM
  growth inhibition: 86% (active)
At 33.0 µM
  growth inhibition: 96% (active)
At 100.0 µM
  growth inhibition: 94% (active)

## CCN(CC)CCC(=O)Nc1ccc2sc3ccccc3c(=O)c2n1
At 1.2 µM
  growth inhibition: -2%
At 3.7 µM
  growth inhibition: -8%
At 11.0 µM
  growth inhibition: 1%
At 33.0 µM
  growth inhibition: 12%
At 100.0 µM
  growth inhibition: 7%

## CCN1CCC(O)(c2ccc(Oc3ccc(C)cc3)cc2)C(C(=O)c2ccc(Oc3ccc(C)cc3)cc2)C1 (stereo not given)
At 1.2 µM
  growth inhibition: -7%
At 3.7 µM
  growth inhibition: -2%
At 11.0 µM
  growth inhibition: 98% (active)
At 33.0 µM
  growth inhibition: 97% (active)
At 100.0 µM
  growth inhibition: 95% (active)

## O=C(O)c1ccccc1C(=O)OC1CCc2ccccc2C1 (stereo not given)
At 1.2 µM
  growth inhibition: -5%
At 3.7 µM
  growth inhibition: -9%
At 11.0 µM
  growth inhibition: -6%
At 33.0 µM
  growth inhibition: 14%
At 100.0 µM
  growth inhibition: 42%

## Cc1cccc(/C=N/NC(=S)NC2CCCCC2)n1
At 1.2 µM
  growth inhibition: -6%
At 3.7 µM
  growth inhibition: -4%
At 11.0 µM
  growth inhibition: -3%
At 33.0 µM
  growth inhibition: 12%
At 100.0 µM
  growth inhibition: 8%

## CS(=O)(=O)O.[Ag]
At 1.2 µM
  growth inhibition: 89% (active)
At 3.7 µM
  growth inhibition: 100% (active)
At 11.0 µM
  growth inhibition: 99% (active)
At 33.0 µM
  growth inhibition: 99% (active)
At 100.0 µM
  growth inhibition: 98% (active)
